The text below walks through data of PubChem BioAssay AID2642 (Johns Hopkins Ion Channel Center, 2010).

Out of some 310,000 compounds screened, about 3,900 (1.3%) were called active.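 Rule for the calls: active = compounds whose thallium flux B-score, printed positive for inhibition, exceeds three library SD while starting fluorescence stays within three; inactive = the rest.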 Shown is part of a subset that was picked to be rich in actives.

The target in this assay is Potassium voltage-gated channel subfamily KQT member 1 (Homo sapiens) (UniProt P51787). Nature of the assay: KCNQ1 potassium current blockers – cell-based, thallium flux, high-throughput, primary screen (AID 2642).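 Note: channel opened by potassium depolarization with thallium stimulus after 20 min compound exposure.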 The following applies: CHO-K1 KCNQ1, FluxOR thallium flux fluorescence, at 10 µM; hits give high values.
Sequence of Potassium voltage-gated channel subfamily KQT member 1 (Homo sapiens) (P51787 whole entry, looked up): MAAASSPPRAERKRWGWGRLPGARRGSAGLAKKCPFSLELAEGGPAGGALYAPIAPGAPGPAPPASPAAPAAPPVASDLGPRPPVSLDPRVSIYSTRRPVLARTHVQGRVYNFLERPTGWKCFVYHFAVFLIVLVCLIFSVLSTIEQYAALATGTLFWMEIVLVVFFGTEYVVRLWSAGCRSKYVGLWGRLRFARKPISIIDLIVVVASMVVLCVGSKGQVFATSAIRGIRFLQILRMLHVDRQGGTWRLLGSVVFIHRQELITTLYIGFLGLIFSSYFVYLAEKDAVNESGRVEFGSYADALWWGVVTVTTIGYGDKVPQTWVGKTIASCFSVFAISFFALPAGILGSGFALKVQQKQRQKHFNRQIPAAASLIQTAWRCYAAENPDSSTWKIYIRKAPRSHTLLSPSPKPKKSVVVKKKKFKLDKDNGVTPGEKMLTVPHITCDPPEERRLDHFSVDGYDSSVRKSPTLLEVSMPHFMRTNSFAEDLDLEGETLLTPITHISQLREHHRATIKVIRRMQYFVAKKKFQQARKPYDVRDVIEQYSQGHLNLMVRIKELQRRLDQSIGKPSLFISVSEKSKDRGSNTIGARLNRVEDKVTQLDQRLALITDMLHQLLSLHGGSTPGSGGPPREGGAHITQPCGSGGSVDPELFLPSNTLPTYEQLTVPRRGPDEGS
On to `Cc1cccc(C(=O)NNC(=O)CSc2nnc(C(C)C)n2C)c1`, for which the B-score entry is “inactive”.

In the case of `CCOC(=O)N1CCN(C(=O)C2CCN(c3ncnc4c3sc3cccc(F)c34)CC2)CC1`, the B-score was 6 (active).

For the compound `Cc1cc(-c2csc(N)n2)c(C)n1Cc1ccccc1`, the B-score entry was “inactive”.

As to `Cc1nc(C(=O)NCc2ccccc2)sc1C1(C)CC(c2cccnc2)=NO1` (configuration not stated), the B-score result is “inactive”.

On to `Cc1cc(C(F)(F)F)nn1-c1nc(-c2ccco2)cc(C(F)(F)F)n1`, for which the B-score entry was “inactive”.

In the case of `CCOc1ccc(NC(=O)CN(C)C(=O)c2c(C)noc2C)cc1OCC`, the B-score entry was “inactive”.

Consider `CS(=O)(=O)c1ccc(Cl)c(NC(=O)COC(=O)c2cccc(S(=O)(=O)N3CCCC3)c2)c1`, for which the B-score entry was “inactive”.

Consider `O=C(NC1CC1)C1=C[C@H](c2c[nH]c3ccccc23)C[C@H](OCc2ccc(CO)cc2)O1`, for which the B-score entry was “inactive”.

With `COc1ccccc1N(C)S(=O)(=O)c1ccc(Cl)c(C(=O)N2CCC(C(N)=O)CC2)c1`, the B-score result is “inactive”.

Consider `CCCCCCCCCCCCN1C(=O)CSC1c1cccnc1` (configuration not stated), for which the B-score is 9 (active).

In the case of `COC(=O)c1ccc(S(=O)(=O)N2CCc3ccccc3C2)cc1`, the B-score result was “inactive”.

For the compound `O=C(CC1C(=O)NCCN1C(=O)c1ccc([N+](=O)[O-])cc1)Nc1cccc(Cl)c1` (configuration not stated), the B-score result was “inactive”.

With `Cc1cc(OCC(=O)N2CCN(c3ncccn3)CC2)ccc1Cl`, the B-score entry is “inactive”.

Regarding `CCOc1ccc(S(=O)(=O)N2CCC(C(=O)OCc3ccc(OC)cc3)CC2)cc1`, the B-score result was “inactive”.

`CSc1ccccc1NC(=O)c1cc(C2CC2)on1`: the B-score entry was “inactive”.

As to `COc1cc(OC)cc(C(=O)NC(=S)N2CCN(c3ccc(C(F)(F)F)cc3[N+](=O)[O-])CC2)c1`, the B-score result is “inactive”.

With `CCOC(=O)CC1C(=O)NCCN1c1nc2c(C)cccn2c(=O)c1/C=C1\SC(=S)N(C(C)CC)C1=O` (configuration not stated), the B-score entry was “inactive”.

On to `COc1cccc2c(C)c(C(=O)O)[nH]c12`, for which the B-score entry was “inactive”.

Turning to `CCCCn1ccnc1C(=O)c1cccc(S(=O)(=O)N2c3ccccc3CC2C)c1` (configuration not stated), the B-score is 6 (active).

Consider `CSc1ccccc1C(=O)NCc1ccccc1`, for which the B-score entry is “inactive”.

Take `CC1CCN(CCC(=O)Nc2ccccc2)CC1`: the B-score result was “inactive”.

Consider `CCOC(=O)N1CCN(C(=O)c2cc3c(-c4ccc(Cl)cc4)nn(C)c3s2)CC1`, for which the B-score result was “inactive”.

Regarding `CCOC(=O)N1CCN(C(=O)C2CCN(S(=O)(=O)c3cc(Cl)ccc3OCC)CC2)CC1`, the B-score result was “inactive”.

In the case of `Cc1ccc(-c2noc(CC(c3ccccc3)c3ccccc3)n2)cc1`, the B-score is 7 (active).

As for `CCOC(=O)c1sc(NC(=O)CSc2nc(C)cc(C(F)(F)F)n2)c(C#N)c1C`, the B-score entry is “inactive”.

For the compound `COc1ccccc1C(=O)NC(CCSC)C(=O)NNC(=O)c1csc(N2CCOCC2)n1` (configuration not stated), the B-score entry was “inactive”.

As to `O=C(Nc1ccccc1N1CCCC1)c1ccc2ccccc2c1`, the B-score entry was “inactive”.

On to `O=C(Nc1ccncc1)Nc1ccc(F)cc1`, for which the B-score entry is “inactive”.

On to `CCN(CC)CCN(C(=O)c1cc(Cl)sc1Cl)c1nc2cc3c(cc2s1)OCO3`, for which the B-score was 7 (active).

Turning to `COc1ccc(-c2cc(C(F)(F)F)nc(NCc3cccnc3)n2)cc1`, the B-score entry was “inactive”.

`CCc1noc(C)c1C(=O)Oc1ccc(N(C)S(=O)(=O)c2ccc(C)c(C)c2)cc1`: the B-score was 9 (active).

On to `O=C(c1ccccc1)N1N=C(c2ccccc2O)CC1c1ccc(Br)cc1` (configuration not stated), for which the B-score result was “inactive”.

`Cc1ccc(SCC(=O)NC(=O)NCc2ccco2)c(C)c1`: the B-score result is “inactive”.

For the compound `CNc1nc2c(C)cccn2c(=O)c1C=Nc1ccc(OC)cc1`, the B-score result was “inactive”.

In the case of `CCN1CCN(CCNC(=O)c2ccc(/C=C3/Sc4ccccc4N(Cc4cccc(C)c4)C3=O)cc2)CC1`, the B-score was 13 (active).

For the compound `Cc1nn(-c2ncc(C(F)(F)F)cc2Cl)c(=O)n1-c1ccccc1`, the B-score entry was “inactive”.

Take `Cc1ccc(S(=O)(=O)c2c(COC(=O)c3cccc(Cl)c3)c(-c3ccccc3)nn2C)cc1`: the B-score result is “inactive”.

Take `CCc1nnc(NC(=O)CSc2nnc(Cc3ccccc3)n2-c2ccc(OC)cc2)s1`: the B-score is 11 (active).

As to `Cc1ccc(C)c(N2CCN(S(=O)(=O)c3c(C)[nH]c(C)c3C(=O)N3CCCC3)CC2)c1`, the B-score entry was “inactive”.

As to `O=C(Nc1ccc(N2CCOCC2)nc1)c1c(F)cccc1F`, the B-score entry is “inactive”.

For the compound `COc1ccc(/C=C(\C#N)c2c[nH]c3ccccc23)cc1`, the B-score entry is “inactive”.

Consider `COc1cc(OC)c(OC)cc1/C=N/Nc1ncnc2c1[nH]c1ccc(C)cc12`, for which the B-score entry is “inactive”.

Regarding `COc1ccc(N(CC(=O)Nc2ccc(F)c(F)c2)S(=O)(=O)c2c(C)[nH]c(=O)[nH]c2=O)cc1`, the B-score result was “inactive”.

As for `CS(=O)(=O)N(CC(=O)Nc1ccc(F)cc1)C1CCCCC1`, the B-score entry was “inactive”.

As for `CCC(C)(C(=O)NC1CCCCC1)N(C)C(=O)c1ccc2c(c1)OCO2` (configuration not stated), the B-score result was “inactive”.

As to `COc1ccc(-c2csc3ncnc(N4CCN(S(=O)(=O)c5cccc(F)c5)CC4)c23)cc1`, the B-score was 6 (active).

For `CCOC(=O)c1cn(CC)c2cc(F)c(F)cc2c1=O`, the B-score result is “inactive”.

In the case of `Cc1c(Br)c([N+](=O)[O-])nn1C(C)C(=O)Nc1nccs1` (configuration not stated), the B-score entry was “inactive”.

`Cc1ccc2c(c1)N(CCCC(=O)NCc1cccnc1)C(=O)CO2`: the B-score result is “inactive”.

For `Fc1cccc(Cl)c1CSc1ccc(-c2ccco2)nn1`, the B-score result was “inactive”.

In the case of `N#Cc1c(-c2ccccc2)nc(SCc2ccc([N+](=O)[O-])cc2)[nH]c1=O`, the B-score entry is “inactive”.

Consider `Cc1cccc[n+]1CC(=O)c1ccccc1`, for which the B-score result was “inactive”.

In the case of `O=C(CN1C(=O)NC2(CCCCCC2)C1=O)NC1CC1`, the B-score entry was “inactive”.

For `O=C(CN1CCCCCC1)NCCN1C(=O)S/C(=C\c2ccccc2Cl)C1=O`, the B-score result was “inactive”.

For `COc1ccc(C2CC(c3cccs3)=NN2c2ccccc2)cc1` (configuration not stated), the B-score result is “inactive”.

As to `COC(=O)c1sc(N2CCN(Cc3ccccc3)CC2)nc1N`, the B-score entry is “inactive”.

For the compound `CCOc1ccc(CN2CCN(Cc3c[nH]c4ccccc34)CC2)cc1`, the B-score is 12 (active).

For the compound `CC(=O)Oc1ccccc1C(=O)Nc1ncc([N+](=O)[O-])s1`, the B-score is 7 (active).

Consider `Cc1cccc(NC(=O)c2cc([N+](=O)[O-])ccc2N2CCN(C)CC2)c1`, for which the B-score entry was “inactive”.

With `c1ccc2c(c1)C(=NC1CCCCC1)NC2=NC1CCCCC1`, the B-score was 6 (active).

Regarding `CCCCN(C)CCNC(=O)C1CCCN(S(=O)(=O)c2cccc3nsnc23)C1` (configuration not stated), the B-score entry is “inactive”.

As for `O=[N+]([O-])c1cc(Br)c(O)c(/C=N/Nc2nc3ccccc3s2)c1`, the B-score is 12 (active).

On to `CCCC(NS(=O)(=O)c1ccc(OC)cc1)C(=O)O` (configuration not stated), for which the B-score result was “inactive”.

`COc1ccc(C(CNC(=O)c2cccc(S(=O)(=O)Nc3ccccc3Cl)c2)N2CCOCC2)cc1` (configuration not stated): the B-score result was “inactive”.

In the case of `Cc1nc(N2CCN(c3ccccn3)CC2)c2c(C)c(C(=O)Nc3ccc(F)cc3)sc2n1`, the B-score is 10 (active).

Consider `Cc1cccc(NC(=S)NC23CN4CN(CN(C4)C2)C3)c1`, for which the B-score result is “inactive”.

Take `COc1ccc(CCNC(=O)CCNS(=O)(=O)c2cc(Br)cnc2N)cc1OC`: the B-score result was “inactive”.
